# Test results reported in PubChem BioAssay (EPA / NIEHS).
# Values joined by “and” are separate entries in the source; they are usually repeats but may differ in a detail not shown here. Equal entries are not always repeated. Results filed as inconclusive are left out. More than one record can exist for a structure, and the calls need not agree. Active and inactive are the calls of the source. Rule for the calls, unless noted: active = hit-call score of the fitted dose curve at least 0.9, where 1 is the maximum; inconclusive = response in the unintended direction; inactive = score below 0.9.
# Target: human Retinoic Acid Receptor beta (RARb), RARB (gene 5915) (UniProt P10826)
# Sequence (P10826 whole entry, looked up): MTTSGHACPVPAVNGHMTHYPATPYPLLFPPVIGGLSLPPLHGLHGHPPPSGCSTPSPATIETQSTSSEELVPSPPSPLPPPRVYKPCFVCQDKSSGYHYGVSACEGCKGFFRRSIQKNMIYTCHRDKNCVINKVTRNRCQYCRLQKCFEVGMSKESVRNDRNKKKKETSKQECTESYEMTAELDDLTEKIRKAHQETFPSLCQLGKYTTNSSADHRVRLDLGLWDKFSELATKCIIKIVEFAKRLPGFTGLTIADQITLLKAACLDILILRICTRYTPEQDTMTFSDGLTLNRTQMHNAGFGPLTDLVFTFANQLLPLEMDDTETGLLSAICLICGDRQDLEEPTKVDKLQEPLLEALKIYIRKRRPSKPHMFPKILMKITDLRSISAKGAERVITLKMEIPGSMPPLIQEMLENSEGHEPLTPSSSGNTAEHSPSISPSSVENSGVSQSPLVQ
# Assay: ATG_RARb_TRANS: Attagene TRANS-FACTORIAL HepG2 Assay for human Retinoic Acid Receptor beta (AID 2283004)
# Settings: not given
# Outline: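 Fluorescent capillary-electrophoresis detection of GAL4-UAS reporter mRNA defines the endpoint, with induction over DMSO-treated wells scored as activity. Transiently transfected human hepatoma HepG2 cells expressing exogenous NR–Gal4 proteins are exposed to test chemicals for 24 h.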
row,SMILES,outcome
1,CC(=O)OC1CC(C)OC(C)O1 (configuration not stated),inactive
2,CCCCCCC(C=O)=Cc1ccccc1,inactive
3,NC=O,inactive
4,Oc1ccc(O)cc1,inactive
5,CCN(CC)CCOc1ccc(C(=C(Cl)c2ccccc2)c2ccccc2)cc1,inactive

# Target: Retinoic acid receptor alpha (Homo sapiens) (UniProt P10276)
# Sequence (P10276 whole entry, looked up): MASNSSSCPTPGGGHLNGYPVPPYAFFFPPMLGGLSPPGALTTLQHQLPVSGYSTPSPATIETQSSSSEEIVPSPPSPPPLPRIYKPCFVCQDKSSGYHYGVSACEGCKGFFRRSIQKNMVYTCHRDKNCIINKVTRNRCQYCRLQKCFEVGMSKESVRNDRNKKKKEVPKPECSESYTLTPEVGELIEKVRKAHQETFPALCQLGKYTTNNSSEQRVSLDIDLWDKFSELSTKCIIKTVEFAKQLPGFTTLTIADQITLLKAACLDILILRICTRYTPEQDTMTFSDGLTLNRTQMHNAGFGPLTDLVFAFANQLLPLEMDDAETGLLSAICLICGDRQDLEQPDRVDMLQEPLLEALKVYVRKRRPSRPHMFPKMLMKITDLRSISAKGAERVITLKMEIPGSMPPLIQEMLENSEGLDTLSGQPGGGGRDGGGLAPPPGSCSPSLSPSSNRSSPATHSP
# Assay: ATG_RARa_TRANS: Attagene TRANS-FACTORIAL HepG2 Assay for human Retinoic Acid Receptor alpha (RARa) (AID 2283005)
# Settings: not given
# Outline: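 HepG2 cells transiently transfected with multiple reporter units expressing chimeric RARα-GAL4 fusion, with GAL4-UAS-driven reporters. After 24 h compound exposure, reporter mRNA induction quantified by RT-PCR and capillary electrophoresis with fluorescent labeling; gain-of-signal fitted relative to DMSO control.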
row,SMILES,outcome
1,CCCCCCCCCCCCCCCCO,inactive
2,N[C@@H](Cc1c[nH]c2ccccc12)C(=O)O,inactive
3,NC=O,inactive
4,Oc1ccc(O)cc1,inactive
5,CCN(CC)CCOc1ccc(C(=C(Cl)c2ccccc2)c2ccccc2)cc1,inactive

# Read-out: not listed separately
# Assay: BSK_3C_Proliferation: Cell Proliferation Assessment in the BioMAP Diversity Plus: 3C Assay (AID 2283006; active = hit-call score of the fitted dose curve at least 0.9, where 1 is the maximum; inactive = score below 0.9;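 for AC50: potency may reflect either rise or fall in cell number versus DMSO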)
# Settings: primary human endothelial cells (HUVEC)
# Outline: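 Cells (human umbilical vein endothelial, sub-confluent) receive test chemical; after 48 h they are fixed in 10% trichloroacetic acid, stained with 0.1% SRB and read at 560 nm. Activity is referenced to DMSO, fitting increases and decreases.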
SMILES,outcome,AC50
CCCCCCCC(=O)OC,inactive,
CN(C)CCCN(C)CCCN(C)C,inactive,
CCCCC(CC)COP(=O)(OCC(CC)CCCC)OCC(CC)CCCC (configuration not stated),,20.6 µM (active)
CCC(C)N(C)C(=O)c1cc2ccccc2c(-c2ccccc2Cl)n1 (configuration not stated),,8.77 µM (active)
O=C(O)c1cccnc1,inactive,
CN(C)CCCN1c2ccccc2Sc2ccc(Cl)cc21,,25 µM (active)
CCCCCCCCCCCCCCCCO,inactive,
CCOCCOCCO,inactive,
C=CCc1ccc(OC)c(OC)c1,inactive,
CC1(C)C(=O)NC(=O)N1CO,,5.5 µM (active)
COC(=O)CCCC(=O)OC,inactive,
CCCCC(CC)CO (configuration not stated),inactive,
CO[C@@H]1COCC[C@@H]1N[C@@H]1CC[C@@](C(=O)N2CCc3ncc(C(F)(F)F)cc3C2)(C(C)C)C1,inactive,
CC(=O)OC1CC(C)OC(C)O1 (configuration not stated),inactive,
N[C@@H](Cc1c[nH]c2ccccc12)C(=O)O,inactive,
Cc1ccc(C(C)(C)C)c(O)c1,inactive,
c1ccc2occc2c1,inactive,
Cc1occc(=O)c1O,inactive,
CN(C)C(=O)NC1(c2ccccc2)CCN(CCC[C@]2(c3ccc(Cl)c(Cl)c3)CCCN(C(=O)c3ccccc3)C2)CC1,,6.94 µM (active)
CC(=O)S[C@H](C(=O)N[C@H]1Cc2ccccc2[C@H]2CCC[C@@H](C(=O)O)N2C1=O)C(C)C,inactive,
COC(=O)CCC(=O)OC,inactive,
CCCCCCC(C=O)=Cc1ccccc1,,31.8 µM (active)
NC=O,inactive,
CCCCOC(=O)CCCCC(=O)OCCCC,inactive,
CC(=O)O[C@]1(C(C)=O)CC[C@H]2[C@@H]3C=C(Cl)C4=CC(=O)[C@@H]5C[C@@H]5[C@]4(C)[C@H]3CC[C@@]21C,,29.5 µM (active)
Nc1nc(Cl)nc2c1ncn2[C@H]1C[C@H](O)[C@@H](CO)O1,,0.147 µM (active)
Oc1ccc(O)cc1,,20 µM (active)
CCN(CC)CCOc1ccc(C(=C(Cl)c2ccccc2)c2ccccc2)cc1,,2.92 µM (active)
O=C1CCCCC1,inactive,

# Target: Peroxisome proliferator-activated receptor gamma (Homo sapiens) (UniProt P37231)
# Sequence (P37231 whole entry, looked up): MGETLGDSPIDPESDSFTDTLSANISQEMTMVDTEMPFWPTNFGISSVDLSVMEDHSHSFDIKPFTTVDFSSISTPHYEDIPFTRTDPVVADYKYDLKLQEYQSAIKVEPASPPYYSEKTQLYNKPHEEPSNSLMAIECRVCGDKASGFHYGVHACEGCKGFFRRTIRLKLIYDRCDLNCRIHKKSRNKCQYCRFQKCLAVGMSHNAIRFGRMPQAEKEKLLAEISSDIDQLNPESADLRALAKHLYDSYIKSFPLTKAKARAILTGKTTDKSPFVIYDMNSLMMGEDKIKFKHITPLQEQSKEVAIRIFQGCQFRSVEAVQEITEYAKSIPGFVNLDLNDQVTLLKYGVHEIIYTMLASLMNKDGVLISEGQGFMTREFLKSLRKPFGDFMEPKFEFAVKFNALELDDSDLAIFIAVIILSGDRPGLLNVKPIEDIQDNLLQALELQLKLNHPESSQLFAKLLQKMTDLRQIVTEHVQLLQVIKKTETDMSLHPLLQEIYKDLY
# Assay: ATG_PPARg_TRANS: Attagene TRANS-FACTORIAL HepG2 Assay for human Peroxisome Proliferator-activated Receptor-gamma (PPARg) (AID 2283007)
# Settings: not given
# Outline: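 HepG2 cells are transiently transfected with GAL4-UAS reporter units driven by chimeric NR-Gal4 fusions and dosed for 24 h. Reporter mRNA is quantified by RT-PCR, 6-FAM labelling, HpaI digestion and capillary electrophoresis. Induction is scored against DMSO.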
SMILES,outcome,AC50
CN(C)CCCN(C)CCCN(C)C,inactive,
CCC(C)N(C)C(=O)c1cc2ccccc2c(-c2ccccc2Cl)n1 (configuration not stated),inactive,
O=C(O)c1cccnc1,inactive,
CCCCCCCCCCCCCCCCO,inactive,
CCOCCOCCO,inactive,
C=CCc1ccc(OC)c(OC)c1,inactive,
CO[C@@H]1COCC[C@@H]1N[C@@H]1CC[C@@](C(=O)N2CCc3ncc(C(F)(F)F)cc3C2)(C(C)C)C1,inactive,
CC(=O)OC1CC(C)OC(C)O1 (configuration not stated),inactive,
Cc1ccc(C(C)(C)C)c(O)c1,inactive,
Cc1occc(=O)c1O,inactive,
CN(C)C(=O)NC1(c2ccccc2)CCN(CCC[C@]2(c3ccc(Cl)c(Cl)c3)CCCN(C(=O)c3ccccc3)C2)CC1,,5.21 µM (active)
CC(=O)S[C@H](C(=O)N[C@H]1Cc2ccccc2[C@H]2CCC[C@@H](C(=O)O)N2C1=O)C(C)C,inactive,
CCCCCCC(C=O)=Cc1ccccc1,,27.4 µM (active) and 6.91 µM (active)
CCCCOC(=O)CCCCC(=O)OCCCC,inactive,
CC(=O)O[C@]1(C(C)=O)CC[C@H]2[C@@H]3C=C(Cl)C4=CC(=O)[C@@H]5C[C@@H]5[C@]4(C)[C@H]3CC[C@@]21C,inactive,
Oc1ccc(O)cc1,inactive,
CCN(CC)CCOc1ccc(C(=C(Cl)c2ccccc2)c2ccccc2)cc1,inactive,
O=C1CCCCC1,inactive,

# Target: Nuclear receptor subfamily 1 group I member 2 (Homo sapiens) (UniProt O75469)
# Sequence (O75469 whole entry, looked up): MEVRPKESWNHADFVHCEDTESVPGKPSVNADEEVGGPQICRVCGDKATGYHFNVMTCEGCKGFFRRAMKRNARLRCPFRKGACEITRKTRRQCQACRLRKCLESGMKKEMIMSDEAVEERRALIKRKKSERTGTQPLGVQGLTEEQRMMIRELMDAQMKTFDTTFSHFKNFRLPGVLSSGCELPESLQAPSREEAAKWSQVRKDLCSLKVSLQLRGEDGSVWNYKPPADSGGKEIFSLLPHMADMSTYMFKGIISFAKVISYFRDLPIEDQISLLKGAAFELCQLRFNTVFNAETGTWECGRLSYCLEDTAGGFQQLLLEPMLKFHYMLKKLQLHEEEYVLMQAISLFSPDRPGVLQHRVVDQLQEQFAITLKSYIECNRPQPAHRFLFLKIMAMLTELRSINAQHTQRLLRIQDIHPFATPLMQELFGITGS
# Assay: ATG_PXR_TRANS: Attagene TRANS-FACTORIAL HepG2 Assay for human Pregnane X Receptor (PXR) (AID 2283008)
# Settings: not given
# Outline: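 Transient HepG2 transfectants carrying multiplexed reporter transcription units; PXR activity read through a Gal4 chimera. 24 h exposure. RT-PCR/CE fluorescence; upward curve fit referenced to DMSO.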
SMILES,outcome,AC50
CCCCCCCC(=O)OC,inactive,
CN(C)CCCN(C)CCCN(C)C,inactive,
CCCCC(CC)COP(=O)(OCC(CC)CCCC)OCC(CC)CCCC (configuration not stated),,0.227 µM (active)
CCC(C)N(C)C(=O)c1cc2ccccc2c(-c2ccccc2Cl)n1 (configuration not stated),inactive,
O=C(O)c1cccnc1,inactive,
CN(C)CCCN1c2ccccc2Sc2ccc(Cl)cc21,inactive,
C=CCc1ccc(OC)c(OC)c1,,28.8 µM (active)
CCCCC(CC)CO (configuration not stated),inactive,
CO[C@@H]1COCC[C@@H]1N[C@@H]1CC[C@@](C(=O)N2CCc3ncc(C(F)(F)F)cc3C2)(C(C)C)C1,inactive,
N[C@@H](Cc1c[nH]c2ccccc12)C(=O)O,inactive,
Cc1ccc(C(C)(C)C)c(O)c1,,47.2 µM (active)
CN(C)C(=O)NC1(c2ccccc2)CCN(CCC[C@]2(c3ccc(Cl)c(Cl)c3)CCCN(C(=O)c3ccccc3)C2)CC1,,0.554 µM (active)
CC(=O)S[C@H](C(=O)N[C@H]1Cc2ccccc2[C@H]2CCC[C@@H](C(=O)O)N2C1=O)C(C)C,inactive,
COC(=O)CCC(=O)OC,inactive,
CCCCCCC(C=O)=Cc1ccccc1,inactive,100 µM (active)
NC=O,inactive,
CCCCOC(=O)CCCCC(=O)OCCCC,inactive,
CC(=O)O[C@]1(C(C)=O)CC[C@H]2[C@@H]3C=C(Cl)C4=CC(=O)[C@@H]5C[C@@H]5[C@]4(C)[C@H]3CC[C@@]21C,inactive,
Nc1nc(Cl)nc2c1ncn2[C@H]1C[C@H](O)[C@@H](CO)O1,inactive,
